# Rows were chosen to be rich in hits. Some 1.3% of all compounds tested hit in one or more screens of this group.
# Mac1 fbg inh: CD11b/CD18-fibrinogen binding inhibition; 0.54% of 93,000 active; P05107+P11215; K562 CD11b/CD18 adhesion to fibrinogen, ATPlite luminescence; Mn2+ added to activate the integrin; inhibition, % at 10 µM; AID 1497;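 active = primary inhibition of 50% or more at 10 µM, then 40% or more on retest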
# Target sequence (P05107 whole entry, looked up, other chains not shown): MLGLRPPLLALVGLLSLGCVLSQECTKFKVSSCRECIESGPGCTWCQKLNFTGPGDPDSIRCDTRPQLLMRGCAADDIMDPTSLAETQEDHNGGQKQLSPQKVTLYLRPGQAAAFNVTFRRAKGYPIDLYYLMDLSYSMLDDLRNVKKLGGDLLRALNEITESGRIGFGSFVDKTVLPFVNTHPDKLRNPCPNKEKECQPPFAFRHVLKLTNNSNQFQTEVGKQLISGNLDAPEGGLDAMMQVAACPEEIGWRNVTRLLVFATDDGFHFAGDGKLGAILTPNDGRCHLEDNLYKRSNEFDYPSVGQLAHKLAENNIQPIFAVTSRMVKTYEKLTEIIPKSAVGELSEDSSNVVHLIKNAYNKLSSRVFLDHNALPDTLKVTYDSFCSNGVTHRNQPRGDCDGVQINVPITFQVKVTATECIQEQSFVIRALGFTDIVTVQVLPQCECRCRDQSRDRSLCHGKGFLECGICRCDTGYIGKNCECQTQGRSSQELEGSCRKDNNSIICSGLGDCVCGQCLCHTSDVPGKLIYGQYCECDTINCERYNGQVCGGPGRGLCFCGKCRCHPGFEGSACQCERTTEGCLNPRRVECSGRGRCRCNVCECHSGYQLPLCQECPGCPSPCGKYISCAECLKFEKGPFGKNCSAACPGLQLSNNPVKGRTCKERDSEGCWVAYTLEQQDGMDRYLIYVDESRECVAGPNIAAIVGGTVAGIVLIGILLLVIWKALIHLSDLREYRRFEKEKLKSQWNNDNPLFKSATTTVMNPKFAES
# SDO1 yeast rescue: restores growth of sdo1-depleted yeast | S. cerevisiae sdo1-depleted JHY4D growth rescue, OD600 30 h; stronger effect = higher value; pdr5 snq2 efflux-pump mutant strain | 0.21% of 140,000 active | z-score at 10 µM;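 active = z-score above 3 at both the 24 hr and the 30 hr optical density reads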;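 also: z-score against mean and SD of all compound wells on the same plate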
# Mac1 fbg enh: enhancers of human CD11b/CD18 binding to fibrinogen; 0.07% of 93,000 active; K562 CD11b/CD18 adhesion to fibrinogen, ATPlite luminescence; AID 1499; activation, % at 10 µM; P05107+P11215;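 active = 10 µM primary screen giving 50% or more activity, confirmed by 40% or more on retest at that dose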
# Phagocyt inh: blocks phagocytosis by macrophages; AID 1029; inhibition, % at 5 µM; 0.07% of 110,000 active; J774A.1 macrophage IgG-bead phagocytosis, imaging;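 active = inhibition above the mean of the plate negative controls plus 5 SD, cut at about 13% in these data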;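 also: phagocytic index as fraction of beads internalized from green versus red external bead signal; plate controls were DMSO negative control for no effect and cytochalasin-D positive control for full effect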
# MRP resist rev: MRP-mediated drug resistance reversal. H69AR cells + 2 uM doxorubicin, CellTiter-Glo, 72 h. differential viability (reversal), % at 10 µM. 0.04% of 85,000 active;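 active = viability drop by adding the cancer drug above about 55%, with treated viability meeting a 40% cutoff, limit read from the data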;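 also: viability without doxorubicin minus viability with 2 µM doxorubicin for each compound; larger differential means the compound sensitizes cells more to doxorubicin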
# MRP-1 activ: activates MRP-1; H69AR cells + doxorubicin, viability rescue, CellTiter-Glo; viability increase, % at 10 µM; 0.61% of 140,000 active; AID 799;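 active = viability gain under doxorubicin at or above a set limit, the compound median plus 3 SD, cut at about 4.7% in these data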;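 also: MRP-1 overexpressing cells given doxorubicin 25 µM after compound pretreatment; 18-22 h compound pretreatment then 72 h with doxorubicin before readout; 0% = doxorubicin-only wells and 100% = vehicle-treated cells without doxorubicin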
# Numbers without * were called inactive; . = no result shown; ! = repeats disagree.
SMILES,Mac1 fbg inh,SDO1 yeast rescue,Mac1 fbg enh,Phagocyt inh,MRP resist rev,MRP-1 activ
COc1ccc(C(=O)NCc2ccccc2)cc1S(=O)(=O)N1CCCc2ccccc21,-1,-1.1,-4,.,.,5.4*
CC(C)C(=O)Nc1cccc(NC(=O)c2ccc(Cl)cc2Cl)c1,.,1.3,.,-3,.,-2
CCn1c(=O)c(C(=O)Nn2c(C)nc3ccccc3c2=O)c(O)c2ccccc21,-1,-2.5,-1,0,-15,-1
O=C(NCc1ccc(Cl)cc1)C(=O)NCC1OCCN1S(=O)(=O)c1cccs1 (configuration not stated),.,-0.04,.,.,.,4
Cc1sc2ncnc(Sc3ccccc3C(=O)Nc3ccccc3Cl)c2c1C,14,-0.79,2,0,.,-5
O=C1c2cccc3cccc(c23)C(=O)N1CCN1CCN(CC(O)COc2ccccc2)CC1 (configuration not stated),-3,1.1,0,1,.,5.0*
CCOC(=O)C1=C(Cc2ccc(C)cc2)C(=O)c2ccccc2C1=O,90*,-2.1,-7,0,1,-1
c1ccc2[nH]c3cc4ncnc4cc3nc2c1,.,-0.51,.,-5,.,0
O=C(CNS(=O)(=O)c1ccc(F)cc1)N1CCN(c2ccccc2)CC1,12,0.51,-2,1,30,1
Cc1cc(C2=NNC(=NC3CC3)SC2)c(C)n1-c1ccccc1,98*,-1.5,-5,-3,.,-4
O=C(Nc1ncc(Cc2ccc(C(F)(F)F)cc2)s1)c1ccc(-c2cccc([N+](=O)[O-])c2)o1,13,-0.44,10,-9,.,5.0*
Cc1ccc(NCC(=O)N/N=C/c2ccc(OC(=O)c3ccco3)cc2)cc1,.,-0.82,.,.,.,-1
COc1ccc(Cl)cc1NC(=O)C(C)Sc1n[nH]c(N)n1 (configuration not stated),-10,-0.17,-2,-1,5,0
CSc1nnc(C)c(=O)n1COC(=O)COc1ccccc1C,6,0.59,7,-7,.,-2
Cc1nnc2sc(-c3ccncc3)nn12,9,-1.2,3,0,25,17*
COc1ccc(NC(=O)C2CCCN2S(=O)(=O)c2cccc3cccnc23)c(OC)c1 (configuration not stated),13,-2.9,0,0,-6,-2
O=C(Nc1nc(-c2cccs2)c(-c2cccs2)s1)C1(c2ccccc2)CC1,-9,0.04,2,-16,.,5.2*
O=C(NCc1ccc(F)cc1)c1noc2c1CCCCC2,-8,-0.2,-4,-1,3,-1
COc1ccc(N(C)S(=O)(=O)c2cccc3cccnc23)c(OC)c1,-2,-1.5,54*,2,-24,-3
Cc1nnsc1NC(=O)OCc1ccc(C(F)(F)F)cc1,.,-0.68,.,.,.,1
Cc1ccc(C)c(S(=O)(=O)N2CCN(C(C)C(=O)Nc3ccccc3-c3ccccc3)CC2)c1 (configuration not stated),.,-0.04,.,.,.,-3
O=C(NCc1ccc(Cl)cc1)C(=O)NCC1OCCN1C(=O)c1cccs1 (configuration not stated),-12,-0.19,5,-13,.,6.4*
CCOC(=O)C1=NN(C(=O)Nc2cccc(C(F)(F)F)c2)C2C(=O)N(c3cccc(C(F)(F)F)c3)C(=O)C12 (configuration not stated),-13,1.2,-4,0,.,-3
Cc1cccc(NC(=O)Cn2c(=O)n(Cc3ccco3)c(=N)c3c4c(sc32)COC(C)(C)C4)c1,3,0.08,3,-1,-2,9.4*
COc1ccc(N2C(N)=C(C#N)C(c3ccsc3)C3=C2CCCC3=O)c(OC)c1 (configuration not stated),.,0.73,.,-3,.,-3
SMILES,Mac1 fbg inh,SDO1 yeast rescue,Mac1 fbg enh,Phagocyt inh,MRP resist rev,MRP-1 activ
CCN(CC)C(=O)c1cc(C(C)(C)C)c(O)c(C(C)(C)C)c1,.,-0.33,.,-4,.,2
Nc1c(C(=O)c2ccc(Cl)cc2)sc2nc3c(cc12)CCC3,-4,-0.24,-5,-9,.,2
C/C(=N\OC(=O)c1cccc(C)c1)c1sc(-c2ccccc2)nc1C,.,-0.09,.,.,.,4.7*
N#Cc1c(C(F)(F)F)cc(-c2cccc(Cl)c2)[nH]c1=O,106*,0.97,-12,0,.,-1
Cc1ccc(-c2csc(/C(C#N)=C/Nc3ccccc3SC(F)(F)F)n2)c(C)c1,.,-0.74,.,-8,.,-3
CC(C)Oc1ccc(C2/C(=C(/O)c3ccc(F)cc3)C(=O)C(=O)N2CCCN(C)C)cc1 (configuration not stated),.,.,.,.,-1,.
Cc1ccc(S(=O)(=O)Nc2nc3ccccc3nc2NCc2ccc3c(c2)OCO3)cc1C,60,-0.26,-5,-2,.,5.9*
Cc1nc(N2CCN(Cc3ccccc3)CC2)nc2c1C(=O)CC(c1ccco1)C2 (configuration not stated),36,-1.1,-5,-2,8,5.6*
O=C(/C(=C/O)N=Nc1ccccc1)c1ccncc1,-1,-0.25,1,-1,0,6.3*
CCC(=O)N1CN(S(=O)(=O)c2ccc(C)cc2)CC1C (configuration not stated),-10,0.6,0,-1,-5,-2
O=C(OC1CCCCC1)c1ccc2c(c1)C1C=CCC1C(C(=O)O)N2 (configuration not stated),-59,-0.75,150*,-1,.,-2
O=C(COc1ccc(Cl)cc1)NCc1nnc2c3ccccc3c(-c3ccccc3)nn12,20,-1.3,2,-7,.,5.0*
O=C(COC(=O)/C=C/c1nc2ccccc2s1)Nc1cccc(Cl)c1Cl,.,1.6,.,-4,.,-3
O=C(/C=C/c1ccccc1)n1cnnc1SC/C=C/c1ccccc1,19,-0.29,1,-10,.,4.7*
N#C/C(=N\O)c1nc(-c2ccccc2)cs1,66*!,0.06,-5,0,11,-3
CCn1c(=O)c(C(=O)Nc2nc3ccccc3[nH]2)c(O)c2ccccc21,96*,-1.8,-8,-2,.,-3
C=CCn1c(C)cc(C(=O)COC(=O)COc2ccccc2C#N)c1C,-7,-2.6,-4,-2,5,-1
Cc1ccc(/C=C2\SC(=S)N(CCCC(=O)Nc3nccs3)C2=O)cc1,-1,0.19,12,1,.,5.3*
Cc1cc(C(=O)N/N=C/c2cc(Br)ccc2OC(=O)c2ccccc2)n[nH]1,-35,1.1,4,0,.,9.4*
CCc1nnc(NC(=O)c2ccc(-c3ccc(Cl)cc3)o2)s1,-11,0.3,102,-1,8,7.2*
Cc1ccc(NC(=O)CCC(=O)N/N=C/c2cccs2)cc1C,.,0.78,.,-2,.,7.2*
O=S(=O)(c1ccc(N2CCN(CCO)CC2)nc1)N1CCCCC1,.,0.06,.,.,7,0
CC(OC(=O)c1snc(C(=O)NC2CCCCC2)c1N)C(=O)NC(C)(C)C (configuration not stated),.,-0.16,.,.,-13,6.2*
CC(NC(=O)C1(c2cccs2)CCOCC1)c1ccccc1 (configuration not stated),.,0.55,.,-4,.,-1
CC1(C)O[C@@H]2C[C@H]3[C@@H]4C[C@H](F)C5=CC(=O)CC[C@]5(C)[C@H]4[C@@H](O)C[C@]3(C)[C@]2(C(=O)CO)O1,.,-0.1,.,.,-4,5.2*

# Bioassay records from PubChem.
